Source: PubChem BioAssay (National Center for Advancing Translational Sciences (NCATS))
Only a selection was taken, and hits are over-represented in it overall.
ALOX12 inh = blocks human arachidonate 12S-lipoxygenase; purified 12hLO, xylenol orange hydroperoxide absorbance; Potency, µM (highest dose often 108 µM), without a hit: top-dose activity change, negative = inhibition, usual class: inhibitors; 580,000 tested, 1.1% active; further: on the % scale 0 is the no-effect control and ±100 the full control effect
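Purified human 12hLO (150 nM final) in 25 mM Hepes, 0.01% Triton X-100, pH 7.0 was preincubated 15 min at room temperature with compound. Then 40 uM arachidonic acid was added, 30 min. Hydroperoxide was read by Fe-XO absorbance ratio 573/405 nm.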
VDR inhibitor = vitamin D3 receptor (human) inhibition. Potency, µM, inactives show max response, negative = inhibition, hits mostly inhibitors. 400,000 tested, 0.93% active. P11473. VDR-SRC2-3 peptide fluorescence polarization, 2 h; further: on the % scale 0 is the no-effect control and ±100 the full control effect
Target sequence (P11473 whole entry, looked up): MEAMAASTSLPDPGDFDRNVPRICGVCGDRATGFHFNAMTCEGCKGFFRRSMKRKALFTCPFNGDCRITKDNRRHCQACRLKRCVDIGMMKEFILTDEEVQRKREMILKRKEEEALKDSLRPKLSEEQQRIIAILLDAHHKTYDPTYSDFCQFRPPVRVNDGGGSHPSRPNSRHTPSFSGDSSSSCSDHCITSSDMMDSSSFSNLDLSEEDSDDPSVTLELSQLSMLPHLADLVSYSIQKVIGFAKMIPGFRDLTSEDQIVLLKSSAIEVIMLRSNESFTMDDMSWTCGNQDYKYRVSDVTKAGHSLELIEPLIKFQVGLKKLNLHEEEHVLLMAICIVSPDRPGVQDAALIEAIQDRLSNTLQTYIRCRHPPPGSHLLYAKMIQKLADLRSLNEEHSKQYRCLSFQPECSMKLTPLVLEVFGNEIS
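After 23 nl compound addition and a short centrifugation, plates sat for 2 hours at ambient temperature; polarization of fluorescence then indicated loss of VDR binding to peptide SRC2-3.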
GRP78 ERSR act = induces the endoplasmic reticulum stress response in human glioma cells | U87-MG GRP78 promoter luciferase reporter, 16 h | 420,000 tested, 0.02% active | Potency, µM, without a hit: at the highest dose activation, usual class: activators; further: series mostly up to about 76 µM; % of control where 0% means no effect; nearly all actives have a fitted effect of over 35% in size
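Stably transfected U87-MG glioma cells carrying a GRP78-based luciferase sensor; 16 h compound incubation. Luminescence end-point read 10 min after Bright-Glo addition at room temperature.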
G9a block = inhibitors of human histone lysine methyltransferase G9a; G9a H3K9 monomethylation, AlphaScreen, 2 h; 350,000 tested, 8.8% active; AID 504332; Potency, µM (top dose mostly 102 µM), inactives show at the top dose activity, negative = inhibition, most hits filed as inhibitors; Q96KQ7; further: on the % scale 0 is the no-effect control and ±100 the full control effect; nearly all actives have a fitted effect of over 75% in size
Target sequence (Q96KQ7 913-1193 limits assumed): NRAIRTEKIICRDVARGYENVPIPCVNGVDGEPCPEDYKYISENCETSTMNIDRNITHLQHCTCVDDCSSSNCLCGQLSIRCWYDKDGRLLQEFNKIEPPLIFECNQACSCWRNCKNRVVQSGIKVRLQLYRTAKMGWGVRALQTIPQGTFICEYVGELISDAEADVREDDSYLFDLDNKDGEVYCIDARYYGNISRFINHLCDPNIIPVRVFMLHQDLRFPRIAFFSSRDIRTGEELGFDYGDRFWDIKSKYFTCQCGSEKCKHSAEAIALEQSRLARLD
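Compounds were preincubated with 20 nM G9a for 15 min, after which biotinylated H3K9 peptide (500 nM) and SAM (20 uM) started a 2 h room-temperature reaction. Monomethylated product was quantified by antibody-based AlphaScreen chemiluminescence.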
Sfp inh = Sfp phosphopantetheinyl transferase inhibition; Biochemical Sfp PPTase activity, qHTS; Potency, µM, without a hit: largest response in the series, negative = inhibition, hits mostly inhibitors; 310,000 tested, 3.5% active; AID 1490;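 further: the enzyme is Sfp with the accession as filed and its product quenches rhodamine fluorescence; 0% = enzyme reaction without inhibitor and -100% = no enzyme wells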
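After 15 min at room temperature with compound, 15 nM Sfp received 5 uM rhodamine-CoA plus 12.5 uM BHQ-2-ybbR (50 mM Hepes pH 7.6, 10 mM MgCl2). Rate came from the fluorescence difference over 30 min, ex 525/em 598 nm.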
* hit, by the source's call; ? = inconclusive; nt = not tested or not shown; ! = a repeat was not active; [ ] = remark or other dose. The call rests on the fitted dose curve; in most records, active means well fitted curve in the direction sought with a large enough effect; inconclusive means small, poorly fitted or top-dose-only effect, or another doubt; inactive means no such curve, though single readings can be large; an effect the other way counts as inactive or inconclusive. Potency means the concentration at half of the fitted maximal effect.

SMILES | ALOX12 inh | VDR inhibitor | GRP78 ERSR act | G9a block | Sfp inh
COc1ccccc1NC(=O)N(Cc1ccco1)Cc1cc2ccc(C)c(C)c2[nH]c1=O | -5% | 15% | -5% | ? | 11%
Cc1ccc(O)c(N=Nc2ccc(S(=O)(=O)N3CCOCC3)cc2)c1 | -2% | 6% | 7% | -31%[12.7 µM] | 9%
CCN(CC)c1ccc(NC(=O)Cn2cc3c(n2)CCCC3)c(C)c1 | ? | 7% | -3% | 10µM* | nt
CN1CCN(Cc2nc3ccccc3c(=O)n2Cc2nc(-c3ccc([N+](=O)[O-])cc3)cs2)CC1 | 45µM* | -13% | -13% | 22µM* | -16%
COC(=O)CN(Cc1ccco1)S(=O)(=O)c1ccccc1 | ? | -12% | -4% | -21%[59 µM] | 56µM*
COc1ccc(C2Nc3cccc4cccc(c34)N2)cc1 | ? | -19% | 3% | 35µM* | 2%
OC[C@@H]1O[C@H](CNCc2ccc(F)cc2)[C@H](N2CCCC2)[C@@H]1O | -3%[176 µM] | nt | nt | nt | nt
O=C(Nc1nnc(-c2ccco2)s1)C1CCCCC1 | 94% | 3% | -1% | 14%[59 µM] | 50µM*
C=CCN1CCN(c2nc3ccccc3nc2C#N)CC1 | 1% | 35µM* | 2% | 26%[59 µM] | 56µM*!
COCCn1c(=O)[nH]c2cc(C(=O)Nc3cc(OC)c(OC)c(OC)c3)ccc2c1=O | -9% | 4% | 0% | 19% | 8%
CCOC(=O)c1c(-c2ccc(C)cc2)csc1NC(=O)c1nc(SC(C)C)ncc1Cl | -23% | -1% | -2% | 13µM* | nt
CCOc1cc2[nH]c(=S)n(Cc3ccc(C(=O)NCCCOC)cc3)c(=O)c2cc1OCC | 12% | -14% | 0% | 13% | 18%
CC(C)Oc1ccc(/C=C(/C#N)c2nc3ccccc3[nH]2)cc1Br | 30% | nt | nt | nt | nt
CC(CN1CCCCC1)NC(=O)c1scnc1-c1ccccc1 (stereo not drawn) | 5.6µM* | nt | -4% | nt | nt
CC(=O)C1=C(C)N(Cc2ccc(F)cc2)C(=S)NC1c1cccc(Cl)c1 (stereo not drawn) | 45µM* | nt | nt | nt | nt
O=c1cc(-c2ccccc2Cl)oc2c([N+](=O)[O-])c(O)cc(O)c12 | ? | ? | -6% | 50µM* | 2%
CC(C)c1ccc(NC(=O)[C@H](NC(=O)[C@@H]2Cc3ccccc3CN2)c2ccccc2)cc1 | 5% | -13% | 4% | 45µM* | -15%
COC(=O)c1cc(S(=O)(=O)N(C)CC(=O)N2CCN(c3ccccc3F)CC2)cn1C | 6% | nt | nt | nt | nt
CCn1ccc2cc(S(=O)(=O)N3CCC(C(=O)NCCN4CCCCC4)CC3)ccc21 | -27% | nt | nt | nt | nt
Cc1c(Cl)ccc2c(C(=O)NC3CCCCC3)cc(-c3ccccc3)nc12 | 20% | nt | nt | nt | nt
Fc1ccc(N/N=C/c2ccccc2Cl)c(F)c1 | 3.2µM* | nt | nt | nt | nt
CCCOc1ccc(/C=N/Nc2ccccc2[N+](=O)[O-])c(OCCC)c1 | -27% | 7% | -2% | 8.9µM* | -1%
Cc1ccc(CNC(=O)CSc2ccc(-c3ccco3)nn2)cc1 | -32% | -1% | 0% | ? | -11%
COc1ccc(S(=O)(=O)N(CC(=O)N2CCN(c3ccccc3)CC2)c2ccccc2)cc1 | 0% | 9% | -3% | 7% | ?
CC(C)(C)C(=O)NC(=S)Nc1ccccn1 | -20% | 3% | 1% | -49% | -13%
SMILES | ALOX12 inh | VDR inhibitor | GRP78 ERSR act | G9a block | Sfp inh
Cc1nc2nc(N)c(C#N)cn2n1 | 28% | nt | nt | nt | nt
Cc1cccc(-n2c(-c3ccncc3)n[nH]c2=S)c1 | ? | -8% | 0% | 1.3µM* | 79µM*
O=C(CCNS(=O)(=O)c1ccccc1)OCC(=O)c1ccc[nH]1 | -6% | -3% | -1% | 50µM* | nt
CN1CC(=O)N(C2CCCNCC2)Cc2c(NC3CCCCC3O)ncnc21 (stereo not drawn) | -23%[6.33 µM] | nt | nt | nt | nt
COc1ccc(OCC#CCN2CC(C)OC(C)C2)cc1 (stereo not drawn) | -17% | 10% | 0% | 14µM* | ?
Cc1ccc(OCCCCn2cnc3ccccc32)c(C)c1 | -31% | 2% | 12% | 7.9µM* | 50µM*
O=C(c1cccs1)N1CCN(Cc2ccncc2)CC1 | 71% | -5% | -4% | 7.9µM* | ?
CCOC(=O)c1cc(=O)c2ccc(OCC(=O)Nc3ccccc3)cc2o1 | 319% | -6% | -8% | 17% | -9%
COc1ccc(CCNC(=S)N2CCN(S(=O)(=O)c3ccc(C)cc3)CC2)cc1 | -1% | -18% | -9% | 50µM* | nt
Cc1csc(SCC(=O)Nc2nc(-c3ccccc3)cs2)n1 | 87% | 6% | 2% | -32% | -4%
Cn1cc(C(=O)N2CCNC(=O)C2)c2ccccc21 | -1% | nt | nt | nt | nt
COc1cc(/C=N/O)ccc1OCC(=O)Nc1c(C)cc(C)cc1C | 5% | nt | nt | nt | nt
CN(C)CCCN(Cc1ccccc1)C(=O)c1nn(C)c(=O)c2ccccc12 | 1% | nt | nt | nt | nt
CCCc1nnc2sc(-c3ccc(OC)cc3)nn12 | 19% | nt | nt | nt | nt
CCN(C(=O)Cn1cc(C(=O)OC)c2ccccc21)c1ccccc1 | -27% | nt | nt | nt | nt
O=C(c1ccccc1)c1ccccc1NC(=O)c1cc2ccccc2oc1=O | 6% | nt | nt | nt | nt
Cc1ccc(S(=O)(=O)Nc2ccc(N3CCOCC3)cc2)cc1C | 4% | 1% | -4% | 45µM* | 0%
COc1ccc([C@H]2Cc3cc(O)cc(O)c3C(=O)O2)cc1O | 22µM* | -6% | -7% | nt | nt
C[C@H]1[C@@H]2[C@@H](O)C([C@H](C)C(=O)NCc3ccccn3)CC[C@@]2(C)CC[C@@H]1NC(=O)c1ccccc1 (stereo partly drawn) | 11% | nt | nt | nt | nt
O=S(=O)(Nc1ccc(O)c(CN2CCCCC2)c1)c1ccccc1 | 0% | 9% | 2% | 45µM* | -7%
C=C(C(=O)c1ccccc1)C(NC(C)(C)C)c1ccccc1 (stereo not drawn) | -4% | ? | -14% | nt | nt
c1ccc(Cn2ncc3c(NCc4ccco4)ncnc32)cc1 | -19% | -5% | -3% | 45µM* | -11%
COCCN=c1scc(-c2cc(OC)ccc2OC)n1/N=C/c1c[nH]c2ccccc12 | ? | 0% | -3% | 10µM* | 7%
C=CCNc1ncnc2c1CCN(C(=O)c1ccccc1OCC)CC2 | -9% | nt | nt | nt | nt
Clc1ccc(-c2nnc(N3CCCC3)nn2)cc1 | -8% | 2% | 5% | 7.1µM* | 5%
SMILES | ALOX12 inh | VDR inhibitor | GRP78 ERSR act | G9a block | Sfp inh
Cc1cc(C)cc(OC(=O)c2cnc(C)cn2)c1 | -4% | nt | nt | nt | nt
Oc1[nH]c(=S)sc1/C=C1\C(c2ccccc2)=Nc2ccccc21 | ? | -18% | 2% | 2.5µM* | -13%
COCCOc1ccc2c(n1)CCN(C(=O)COc1ccccc1)C2 | 33% | nt | nt | nt | nt
Cc1ccc(NC(=O)c2cc(Cl)cc(Cl)c2)nc1 | 4% | nt | nt | nt | nt
CCOc1cc(/C=N/Nc2nnc(C)n2N)ccc1OC(C)=O | ? | -22% | -6% | 45µM* | ?
Brc1ccc(-c2noc(COc3ccc4c(c3)CCC4)n2)o1 | ? | -3% | 3% | 22µM* | -12%
O=C(COc1ccc(-c2ccccc2)cc1Cl)OCC(=O)c1ccc[nH]1 | -13% | nt | nt | nt | nt
